Data on eight compounds can be found in PubChem BioAssay (Tox21).

Assay [1] is described as follows: qHTS assay to test for compound auto fluorescence at 535 nm (green) in HEK293 cells (AID 720680). Further: potency means the concentration at half of the fitted maximal effect. In general terms: Quantitative high-throughput screening tests each substance at several concentrations.
Assay [2] can be described thus: qHTS assay to test for compound auto fluorescence at 460 nm (blue) in HEK293 cell free culture (AID 720681). Summed up:
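Blue fluorescence (Ex 405/Em 460 nm, triamterene-equivalent) was read immediately after pin transfer of compound or DMSO into medium (DMEM, 10% FBS) without cells.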

Assay [3] in a line: qHTS assay to test for compound auto fluorescence at 535 nm (green) in HEK293 cell free culture (AID 720682). Further: potency means the concentration at half of the fitted maximal effect. In short, it runs like this:
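Cell-free medium (DMEM, 10% FBS) receives compound or DMSO by pintool. Plate read directly at Ex 485/Em 535 nm. Signal converted to fluorescein equivalency.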

The nature of assay [4]: qHTS assay to test for compound auto fluorescence at 590 nm (red) in HEK293 cell free culture (AID 720683). In short, it runs like this:
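Red-channel autofluorescence of compounds in culture medium (DMEM, 10% FBS), no cells, measured at 540/590 nm. Rose Bengal sodium is the reference fluorophore for equivalence.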

A short description of assay [5]: qHTS assay to test for compound auto fluorescence at 590 nm (red) in HepG2 cell free culture (AID 720684). In short, it runs like this: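 No cells present: MEM + 10% FBS only. Compound pinned in, red label read (540/590 nm). Activity = fluorescence equivalent to Rose Bengal sodium.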
Assay [6] is described as follows: qHTS assay to test for compound auto fluorescence at 460 nm (blue) in HepG2 cell free culture (AID 720685). In short, it runs like this: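 Cell-free plates of MEM plus 10% FBS received 23 nL compound or DMSO vehicle; blue-channel (405/460 nm) intensity scored against triamterene as reference fluorophore.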
Assay [7] is described as follows: qHTS assay to test for compound auto fluorescence at 535 nm (green) in HepG2 cell free culture (AID 720686). Further: potency means the concentration at half of the fitted maximal effect.
Assay [8] is described as follows: qHTS assay to test for compound auto fluorescence at 460 nm (blue) in HepG2 cells (AID 720687). In short, it runs like this:
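Blue-channel autofluorescence (Ex/Em 405/460 nm, triamterene-equivalent) was measured after 1 hr compound exposure at 37 C, 5% CO2. Cells were HepG2, plated overnight at 37 C in MEM plus 10% FBS.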

Assay [9] has as its target Glucocorticoid receptor (Homo sapiens) (UniProt P04150). As to the kind of experiment: qHTS assay to identify small molecule agonists of the glucocorticoid receptor (GR) signaling pathway (AID 720691; active means well fitted activation curve with a large enough effect in the signal ratio in the repeat runs, not every such curve was filed as active; the % refers to the signal ratio). In short, it runs like this: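 Measures GR pathway activation through a GRE-beta-lactamase reporter stably integrated in HeLa cells, with 18 h compound treatment at 37 C and fluorescence detection using a FRET substrate.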

Assay [10] has the same target. As to the kind of experiment: qHTS assay to identify small molecule antagonists of the glucocorticoid receptor (GR) signaling pathway (AID 720692; active means well fitted inhibition curve with a large enough effect in the signal ratio in the repeat runs, not every such curve was filed as active; the % refers to the signal ratio). Summed up:
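Tox21 10K library screened in concentration-response for blockade of dexamethasone (5 nM final)-induced GRE-bla reporter activity in HeLa cells; 18 h treatment, fluorescence read.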

Assay [11] can be described thus: qHTS assay to identify small molecule antagonists of the glucocorticoid receptor (GR) signaling pathway - cell viability counter screen (AID 720693). Further: nearly all actives have a fitted effect of over 55% in size.
Assay [12] can be described thus: qHTS assay for identifying genotoxic compounds that show differential cytotoxicity against isogenic chicken DT40 cell lines with known DNA damage response pathways - Rad54/Ku70 mutant cell line (AID 743015). Further: nearly all actives have a fitted effect of over 60% in size. Further: potency means the concentration at half of the fitted maximal effect.
Assay [13] is described as follows: qHTS assay to identify small molecule antagonists of the androgen receptor (AR) signaling pathway - cell viability counter screen (AID 743033; further: nearly all actives have a fitted effect of over 45% in size).
The nature of assay [14]: qHTS assay to identify small molecule antagonists of the androgen receptor (AR) signaling pathway using the MDA cell line - cell viability counter screen (AID 743041; further: nearly all actives have a fitted effect of over 45% in size). In short, it runs like this:
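Using the breast carcinoma line MDA-kb2 AR-luc, test chemicals were co-incubated with R1881 for 16 h; CellTiter-Fluor reagent, added at 15.5 h, provided a fluorescence measure of live cells.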

Assay [15] is described as follows: qHTS assay for identifying genotoxic compounds that show differential cytotoxicity against isogenic chicken DT40 cell lines with known DNA damage response pathways - Rev3 mutant cell line (AID 743014). Further: nearly all actives have a fitted effect of over 55% in size. Further: potency means the concentration at half of the fitted maximal effect.
The nature of assay [16]: qHTS assay for identifying genotoxic compounds that show differential cytotoxicity against isogenic chicken DT40 cell lines with known DNA damage response pathways - wild type cell line (AID 743012). Further: nearly all actives have a fitted effect of over 60% in size. Further: potency means the concentration at half of the fitted maximal effect. Summed up: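 Endpoint: CellTiter-Glo luminescence, 30 min RT. Cells: wild type DT40, 300/well. Exposure: compounds in DMSO, 40 h, 37 C/5% CO2, after ~0.5 h pre-incubation.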

Assay [17] addresses Androgen receptor (Homo sapiens) (UniProt P10275). As to the kind of experiment: qHTS assay to identify small molecule antagonists of the androgen receptor (AR) signaling pathway (AID 743035; active means well fitted inhibition curve with a large enough effect in the signal ratio in the repeat runs, not every such curve was filed as active; the % refers to the signal ratio). Summed up:
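R1881 agonist challenge of a HEK293 UAS-beta-lactamase AR reporter line in the presence of compound (16 h, 37C); signal taken as FRET fluorescence after 2 h with LiveBLAzer B/G substrate at room temperature.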

Assay [18] shares this target. As to the kind of experiment: qHTS assay to identify small molecule agonists of the androgen receptor (AR) signaling pathway (AID 743036; active means well fitted activation curve with a large enough effect in the signal ratio in the repeat runs, with a control signal flat, not every such curve was filed as active; the % refers to the signal ratio). In short, it runs like this: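 AR-bla HEK293 cells, 2,000/well; 4 h preincubation 37C/5% CO2; compound (DMSO) 16 h at 37C; LiveBLAzer B/G FRET substrate 2 h RT; fluorescence intensity read-out.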
For assay [19] the target is unchanged. In words: qHTS assay to identify small molecule agonists of the androgen receptor (AR) signaling pathway using the MDA cell line (AID 743040; further: nearly all actives have a fitted effect of over 20% in size). In short, it runs like this:
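Stable MMTV-luciferase reporter in MDA-kb2 cells; note the promoter carries GR as well as AR response elements. 16 h compound treatment, 37C, 0% CO2; ONE-Glo luminescence endpoint.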

Assay [20] has the same target. In words: qHTS assay to identify small molecule antagonists of the androgen receptor (AR) signaling pathway using the MDA cell line (AID 743042; further: nearly all actives have a fitted effect of over 55% in size). Summed up:
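Antagonist mode: compounds plus R1881 agonist added to MDA-kb2 AR-luc cells, incubated 16 h at 37C. Luciferase reporter luminescence quantified, with multiplexed CellTiter-Fluor readout for cell viability.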

Unmarked numbers belong to inactive results. Inconclusive results are not listed. The source made the active and inactive calls. Unless noted, the call rests on the fitted dose curve; in most records, active means well fitted curve in the direction sought with a large enough effect in the repeat runs; inconclusive means weak or mixed curves; inactive means no such curve, though single readings can be large; an effect the other way counts as inactive or inconclusive.
On the % scale 0 is the no-effect control and ±100 the full control effect; tags describe the fitted curve by direction and shape or compound fluorescence and quenching.

Sequence of Glucocorticoid receptor (Homo sapiens) (P04150 whole entry, looked up): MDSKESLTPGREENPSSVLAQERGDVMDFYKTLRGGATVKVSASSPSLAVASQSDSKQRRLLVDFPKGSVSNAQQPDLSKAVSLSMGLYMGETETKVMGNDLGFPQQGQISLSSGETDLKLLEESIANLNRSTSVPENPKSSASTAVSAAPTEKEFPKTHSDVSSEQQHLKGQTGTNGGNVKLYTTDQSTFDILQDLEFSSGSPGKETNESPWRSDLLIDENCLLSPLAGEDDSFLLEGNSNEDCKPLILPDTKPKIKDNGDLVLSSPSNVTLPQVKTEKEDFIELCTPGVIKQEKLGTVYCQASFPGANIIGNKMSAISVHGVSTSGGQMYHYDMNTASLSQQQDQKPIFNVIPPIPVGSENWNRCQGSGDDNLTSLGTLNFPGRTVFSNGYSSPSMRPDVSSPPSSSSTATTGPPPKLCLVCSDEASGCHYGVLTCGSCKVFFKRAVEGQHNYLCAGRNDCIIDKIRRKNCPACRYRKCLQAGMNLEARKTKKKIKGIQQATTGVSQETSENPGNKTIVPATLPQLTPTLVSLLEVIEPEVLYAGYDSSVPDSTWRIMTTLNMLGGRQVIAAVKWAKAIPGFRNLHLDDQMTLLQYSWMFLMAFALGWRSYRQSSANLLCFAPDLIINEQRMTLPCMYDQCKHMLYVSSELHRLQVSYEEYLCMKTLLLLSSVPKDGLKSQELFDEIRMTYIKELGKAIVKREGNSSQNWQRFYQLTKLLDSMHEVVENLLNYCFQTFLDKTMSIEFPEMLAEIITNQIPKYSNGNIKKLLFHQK
Sequence of Androgen receptor (Homo sapiens) (P10275 whole entry, looked up): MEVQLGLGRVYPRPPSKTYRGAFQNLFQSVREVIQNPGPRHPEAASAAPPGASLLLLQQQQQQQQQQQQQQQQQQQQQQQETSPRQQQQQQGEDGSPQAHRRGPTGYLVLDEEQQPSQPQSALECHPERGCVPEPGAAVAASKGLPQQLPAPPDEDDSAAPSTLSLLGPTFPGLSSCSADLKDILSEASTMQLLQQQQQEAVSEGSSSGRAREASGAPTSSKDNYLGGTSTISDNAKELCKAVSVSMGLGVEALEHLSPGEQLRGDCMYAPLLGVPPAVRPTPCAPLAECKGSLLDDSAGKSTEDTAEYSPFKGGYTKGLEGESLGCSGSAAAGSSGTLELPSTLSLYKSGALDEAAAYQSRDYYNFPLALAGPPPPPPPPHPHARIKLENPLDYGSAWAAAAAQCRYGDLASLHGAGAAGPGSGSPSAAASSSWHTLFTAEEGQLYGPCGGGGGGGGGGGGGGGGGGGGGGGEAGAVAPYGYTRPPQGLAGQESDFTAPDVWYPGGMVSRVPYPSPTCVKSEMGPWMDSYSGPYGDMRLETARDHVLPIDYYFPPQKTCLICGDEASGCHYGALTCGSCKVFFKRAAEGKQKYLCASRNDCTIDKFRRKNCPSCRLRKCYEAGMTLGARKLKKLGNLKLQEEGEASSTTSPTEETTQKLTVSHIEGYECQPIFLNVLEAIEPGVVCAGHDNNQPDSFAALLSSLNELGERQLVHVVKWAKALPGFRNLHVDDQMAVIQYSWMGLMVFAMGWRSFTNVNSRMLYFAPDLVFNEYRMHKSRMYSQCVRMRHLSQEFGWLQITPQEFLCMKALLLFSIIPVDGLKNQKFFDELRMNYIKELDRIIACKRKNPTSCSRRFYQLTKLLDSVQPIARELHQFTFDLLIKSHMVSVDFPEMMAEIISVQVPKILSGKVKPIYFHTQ

In the case of `CC(C)CCOC(=O)/C=C/c1ccccc1`, the Potency result in assay [1], in [2], in [3], in assay [4], in assay [5] and in [6] was “inactive” each time. Also, the Potency result in assay [7], in assay [8], in assay [9], in assay [10], in assay [11] and in assay [12] was “inactive” in each case. Moreover, the Potency entry in [13] and in assay [14] was “inactive” throughout.
Regarding `CC1(C)CCC[C@]2(C)[C@H]3CC(=O)O[C@]3(C)CC[C@@H]12`, the Potency result in [1], in assay [2], in assay [3], in assay [4], in [5] and in assay [6] was “inactive” each time. For the same compound, the Potency entry in assay [7], in [8], in assay [9], in assay [10], in assay [11] and in assay [14] was “inactive” throughout. In addition, the Potency in assay [15] is 61.1 µM (active).
As to `OCC(F)(F)F`, the Potency result in assay [1], in [2], in assay [3], in [4], in [5] and in [6] was “inactive” each time. Further, the Potency entry in assay [7], in [8], in assay [9], in assay [10], in assay [11] and in assay [16] was “inactive” in each case. Also, the Potency entry in assay [15], in [12], in [13] and in assay [14] was “inactive” each time.
Regarding `COc1cc2nc(N3CCN(C(=O)c4ccco4)CC3)nc(N)c2cc1OC`, the Potency entry in assay [1], in assay [2], in assay [3], in assay [4], in assay [5] and in [6] was “inactive” throughout. The Potency result in [7], in [8], in assay [9] and in [11] was “inactive” throughout. The Potency was 10.6 µM (active) in assay [16], 13.3 µM (active) in [15] and 13.3 µM (active) in assay [12].
For the compound `Sc1nc2ccccc2s1`, the Potency result in assay [1], in [2], in assay [3], in assay [4], in [5] and in assay [6] was “inactive” in each case. For the same compound, the Potency result in assay [7], in [8], in assay [9], in [10] and in assay [11] was “inactive” in each case.
Consider `NC[C@H]1O[C@H](O[C@H]2[C@H](O[C@@H]3O[C@H](CO)[C@@H](O)[C@H]3O)C(O)[C@H](N)C[C@@H]2N)[C@H](N)[C@@H](O)[C@@H]1O` (stereo not given in full), for which, in assay [1], the fluorescence, % of fluorescein was -0.0694% [at 18.6 µM]. Besides, the fluorescence, % of fluorescent control was -0.0104% [at 18.6 µM] in [2], 0.335% [at 18.6 µM] in assay [4], 0.0653% [at 18.6 µM] in assay [6] and -0.0247% [at 18.6 µM] in assay [8]. The activity change in assay [3] was -0.144% [at 18.6 µM, hits give high values]. For the same compound, the fluorescence, % of Rose Bengal in assay [5] is -0.0591% [at 18.6 µM]. In addition, the fluorescence, % of fluorescein control in [7] is -0.0227% [at 18.6 µM]. Besides, the Potency result in assay [9], in assay [10], in assay [11], in [16], in assay [15] and in assay [12] was “inactive” in each case. Also, the Potency entry in [13] is “inactive”.
For `O=C1OC2(c3ccc(O)cc3Oc3cc(O)ccc32)c2ccc(N=C=S)cc21`, the Potency is 39.8 µM [fluorescent] (active) in assay [1], 39.8 µM [fluorescent] (active) in assay [3] and 35.5 µM [fluorescent] (active) in assay [7]. For the same compound, the Potency entry in assay [2], in [4], in [5], in assay [6], in assay [8] and in assay [9] was “inactive” throughout. In addition, the Potency entry in assay [10], in assay [11], in assay [16], in assay [15], in assay [12] and in assay [13] was “inactive” in each case.
With `CC(C)OC(=O)C(O)(CC(=O)O)CC(=O)O`, the Potency result in [1], in assay [2], in assay [3], in assay [4], in assay [5] and in assay [6] was “inactive” each time. The Potency result in assay [7], in assay [8], in [11], in assay [16], in assay [15] and in assay [12] was “inactive” throughout. Besides, the Potency entry in assay [13], in assay [17], in assay [18], in [14] and in assay [20] was “inactive” each time. Moreover, the outcome in [19] was inactive.
